Data reported in PubChem BioAssay (NCI).
The panel holds about 83,000 compounds, 20% with a hit somewhere; the sample as a whole holds those more often.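 For each line, cells grew in 96-well plates with the test compound present at a single concentration for 48 hours.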 Values without a mark were called inactive. Activity calls are given as the source filed them. The calls were made as follows: active = growth percent below 10; inactive = the rest.

Columns and labels:
Assay in all cases: NCI-60 one-dose screen, 48 h (100 = growth as untreated, 0 = no growth, -100 = all killed)
Conditions in all cases: 10 µM unless noted
[1] = test system: NCI-H23 lung
[2] = test system: NCI-H226 lung
[3] = test system: NCI-H322M lung
[4] = test system: HOP-62 NSCLC
[5] = test system: NCI-H460 lung
[6] = test system: HOP-92 NSCLC
[7] = test system: NCI-H522 lung
[8] = test system: A549/ATCC NSCLC
[9] = test system: 786-0 renal
[10] = test system: COLO 205 colon
[11] = test system: DU-145 prostate
[12] = test system: K-562 leukemia
[13] = test system: MALME-3M melanoma
[14] = test system: MDA-MB-231 breast
[15] = test system: RXF 393 renal
[16] = test system: SF-268 CNS
[17] = test system: SF-295 CNS
[18] = test system: SF-539 CNS
[19] = test system: UACC-257 melanoma
[20] = test system: M14 melanoma

Row | SMILES | growth [1] | growth [2] | growth [3] | growth [4] | growth [5] | growth [6] | growth [7] | growth [8] | growth [9] | growth [10] | growth [11] | growth [12] | growth [13] | growth [14] | growth [15] | growth [16] | growth [17] | growth [18] | growth [19] | growth [20]
1 | CCCCC[C@H]1C/C=C2/C(=O)C(Cl)=C[C@@H]2C/C=C\CCCC(=O)O[C@@H](CCCCC)C/C=C2/C(=O)C(Cl)=C[C@@H]2C/C=C\CCCC(=O)O1 | -24.7% (active) | -34.3% (active) | -31.2% (active) | -52.8% (active) | -27.2% (active) | -63.4% (active) | -67.3% (active) | -51.4% (active) | -66.9% (active) | -76.4% (active) | -31.4% (active) | 0.851% (active) | -14.1% (active) | -29.9% (active) | -87.5% (active) | 1.58% (active) | -27.3% (active) | -11.3% (active) | -63.5% (active) | -61.5% (active)
2 | CCN1CCN(C(=O)[C@@]2(C)CC[C@]3(C)CC[C@]4(C)C(=CC(=O)[C@@H]5[C@@]6(C)CC[C@H](OC7C[C@@H](O)[C@@H](O)C(C)O7)C(C)(C)[C@@H]6CC[C@]54C)[C@@H]3C2)CC1 (stereo not given in full) | 45.2% | 26.3% | 37% | 26.9% | -79.5% (active) | 0.911% (active) | 38.6% | 12.5% | -60.5% (active) | 106% | 2.94% (active) | 8.78% (active) | 2.56% (active) | 6.15% (active) | 60.4% | 24.2% | -78% (active) | -59.2% (active) | 14.8% | -55.2% (active)
3 | CCN1CCN(C(=O)[C@]23CCC(C)(C)C[C@@H]2C2=CC[C@@H]4[C@@]5(C)C/C(=C/c6ccncc6)C(=O)C(C)(C)[C@@H]5CC[C@@]4(C)[C@]2(C)CC3)CC1 | -7.07% (active) | -42.8% (active) | 27% | -66.9% (active) | -64.7% (active) | -11% (active) | -59% (active) | 4.33% (active) | -73.6% (active) | -15.3% (active) | -16.9% (active) | -13.1% (active) | -87.9% (active) | -59.9% (active) | -93.3% (active) | 14.8% | -55.9% (active) | -96.4% (active) | -2.01% (active) | -76% (active)
4 | COC(=O)[C@]12CC[C@@H](C(/C=C/c3cccnc3)=N/O)[C@@H]1[C@H]1CC[C@@H]3[C@@]4(C)CC(=C/c5cccnc5)/C(=N/O)C(C)(C)[C@@H]4CC[C@@]3(C)[C@]1(C)CC2 | 43.1% | 13.7% | 76.5% | 60% | 36.8% | 54.4% | 43.3% | 44.6% | 67.8% | 18% | 55.6% | 24.9% | 39.2% | 45.5% | 67.1% | 56.7% | 30.6% | 72.3% | 59.1% | 19.3%
5 | CCN1CCN(C(=O)[C@]23CCC(C)(C)C[C@H]2C2=CC[C@@H]4[C@@]5(C)CC/C(=N/O)C(C)(C)[C@@H]5CC[C@@]4(C)[C@]2(C)CC3)CC1 | 69.7% | 66.5% | 86.1% | 76.9% | 72% | 52.7% | 45.2% | 74% | 57.5% | 87.9% | 86.4% | 58.8% | 62.9% | 9.19% (active) | 81.2% | 67.2% | 65.7% | 80.4% | 80.4% | 65.6%
6 | Cc1cc(Cl)nc(N(CCCNc2ccnc3cc(Cl)ccc23)Cc2ccco2)n1 | 8.17% (active) | 24.1% | 42.8% | 25.7% | 16.7% | -3.26% (active) | 13.8% | 29.2% | 19.5% | -54.5% (active) | 46.2% | 0.302% (active) | 4.4% (active) | 22.9% | 26.6% | 52.5% | 20.6% | 20.1% | 23.3% | -6.17% (active)
7 | COc1ccc(-c2nc3c(c(C)nn3-c3ccc(F)cc3)c(=O)[nH]2)cc1 | 83.3% | 33.1% | 78.7% | 58.8% | 28.2% | 91.8% | 81.3% | 45.9% | 11% | 74% | 85% | 97.1% | 75.3% | 75.2% | 82.8% | 78.9% | 68.1% | 87% | 101% | 82.7%
8 | O=C1c2cccc3cccc(c23)C(=O)N1CC#Cc1ccc2c3c(cccc13)C(=O)N(CCO)C2=O | 81% | 91.9% | 94.9% | 84.5% | 95.8% | 86.4% | 92% | 97.3% | 98.1% | 118% | 88.6% | 95.1% | 100% | 66.9% | 85.1% | 78.9% | 98.7% | 90.8% | 94.2% | 84.8%
9 | COc1ccc2c(c1)c(-c1nc(-c3c[nH]c4ncccc34)cs1)cn2CCNC(=O)OC(C)(C)C | 70.6% | 72% | 82.6% | 64.1% | 82.2% | 54.9% | 61% | 72.6% | 73.6% | 84.6% | 89.3% | 62.4% | 103% | 53.2% | 83.1% | 83.5% | 85.1% | 66.5% | 98.5% | 69.3%
10 | COc1cnc2c(c1)C(=O)c1c-2n(CCCNCCN2CCOCC2)c(=O)c2cc([N+](=O)[O-])ccc12 | -21.7% (active) | -52.7% (active) | 6.04% (active) | -0.313% (active) | -55.2% (active) | -4.05% (active) | -19.9% (active) | -72.1% (active) | -53.6% (active) | -2.78% (active) | 2.63% (active) | 0.36% (active) | -11.7% (active) | 2.48% (active) | -32.3% (active) | 12.3% | 1.52% (active) | -1.79% (active) | 5.34% (active) | 6.27% (active)
11 | CCOC(=O)C/C(=C\c1ccccc1)C(C)=O | 104% | 98.7% | 114% | 73.4% | 112% | 92.2% | 76.7% | 67.4% | 101% | 102% | 109% | 87.6% | 105% | -43.5% (active) | 115% | 102% | 98.5% | 105% | 82.8% | 91.9%
12 | O=C1OC(c2ccc(Cl)c(Cl)c2)=C/C1=C/c1cccc([N+](=O)[O-])c1 | 88.1% | 86.3% | 102% | 94.2% | 102% | 94.3% | 90.9% | 97.4% | 105% | 108% | 109% | 99% | 101% | 108% | 96.4% | 97.9% | 101% | 103% | 103% | 106%
13 | CC1(C)NC2=C(C(Nc3cccnc3)N1)C(c1ccc([N+](=O)[O-])cc1)C(C(=O)c1ccc(N=[N+]=[N-])cc1)O2 (stereo not given) | 103% | 105% | 100% | 103% | 95.4% | 94% | 96.7% | 104% | 100% | 109% | 106% | 101% | 99.2% | 102% | 112% | 101% | 104% | 102% | 104% | 104%
14 | CCCNc1nc(N(C)O)nc(N(C)O)n1 | 41.3% | 62.9% | 41.5% | 16.6% | 11.5% | 45.2% | 37% | 41.3% | 7.79% (active) | 9.94% (active) | 24.9% | 50.7% | 83.2% | 39.5% | 39% | 35.2% | 21.5% | 27.1% | 56.2% | 20.7%
15 | Brc1ccc(Cn2nnnc2-c2ccn(-c3ccccc3)n2)cc1 | 62.3% | 62.8% | 76.8% | 74.3% | 73.8% | 63.8% | -1.66% (active) | 67.8% | 82.8% | 96.6% | 85.8% | 46.2% | 103% | 73.5% | 87.1% | 73.2% | 50.5% | 80.8% | 28.8% | 83.4%
